Reference: PubChem BioAssay AID1159580 (chemical genetic matrix, 2015)
Among all 5,500 compounds or so, about 2,000 (36%) were called active. Inconclusive results (about 18%) are left out. Rule as the data show it: active = normalized growth mostly below about 0.91 (no sharp cut-off); inconclusive = no clear call, values can overlap the other calls; inactive = mostly above about 0.92. Some of the results follow.

Assay: chemical genetic growth profiling, strain panel (AID 1159580);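 also: tested at 20 µM; growth read once vehicle control cultures reached saturation at 30 °C; 1 = growth at the plate median or of vehicle wells; lower values mean less growth of the strain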
Conditions: growth OD

Measured: normalized growth

COC(=O)CC1C2(C)CC34OC5(C)OC6(C7/C(=C(/O)C(C)C)C(=O)OC(c8ccoc8)C7(C)C(OC(=O)C(C)C)C(OC)C6(O5)C13C)C(OC)C4(OC)C2OC(C)=O (stereo not drawn)
inactive: S. cerevisiae deletion strains, locus YAL013W, strain DEP1, hits give low values 0.997 | S. cerevisiae deletion strains, locus YBR021W, strain FUR4, hits give low values 1.02 | S. cerevisiae deletion strains, locus YBR229C, strain ROT2, hits give low values 1 | S. cerevisiae deletion strains, locus YCL029C, strain bik1, hits give low values 0.99 | S. cerevisiae deletion strains, locus YDL035C, strain GPR1, hits give low values 1.02 | S. cerevisiae deletion strains, locus YDL074C, strain BRE1, hits give low values 1.01 | S. cerevisiae deletion strains, locus YDL101C, strain DUN1, hits give low values 1.01 | S. cerevisiae deletion strains, locus YDL134C, strain PPH21, hits give low values 1.01 | S. cerevisiae deletion strains, locus YDL185W, strain tfp1, hits give low values 0.991 | S. cerevisiae deletion strains, locus YDL192W, strain arf1, hits give low values 0.994 | S. cerevisiae deletion strains, locus YDR101C, strain arx1, hits give low values 0.991 | S. cerevisiae deletion strains, locus YDR162C, strain NBP2, hits give low values 1.01 | S. cerevisiae deletion strains, locus YDR318W, strain mcm21, hits give low values 0.988 | S. cerevisiae deletion strains, locus YDR388W, hits give low values 0.995 | S. cerevisiae deletion strains, locus YDR502C, strain sam2, hits give low values 0.988 | S. cerevisiae deletion strains, locus YEL061C, strain CIN8, hits give low values 0.994 | S. cerevisiae deletion strains, locus YER110C, hits give low values 0.988 | S. cerevisiae deletion strains, locus YER155C, strain BEM2, hits give low values 1 | S. cerevisiae deletion strains, locus YER167W, strain BCK2, hits give low values 1.02 | S. cerevisiae deletion strains, locus YGL078C, strain dbp3, hits give low values 0.979 | S. cerevisiae deletion strains, locus YGL086W, strain mad1, hits give low values 0.975 | S. cerevisiae deletion strains, locus YGL248W, strain PDE1, hits give low values 1.01 | S. cerevisiae deletion strains, locus YGR078C, strain PAC10, hits give low values 1.02 | S. cerevisiae deletion strains, locus YGR135W, strain pre9, hits give low values 0.987 | S. cerevisiae deletion strains, locus YGR229C, strain SMI1, hits give low values 1 | S. cerevisiae deletion strains, locus YGR252W, strain gcn5, hits give low values 0.937 | S. cerevisiae deletion strains, locus YHR030C, strain SLT2, hits give low values 1.01 | S. cerevisiae deletion strains, locus YHR079C, strain IRE1 (second series), hits give low values 0.985 | S. cerevisiae deletion strains, locus YHR094C, strain hxt1, hits give low values 0.989 | S. cerevisiae deletion strains, locus YHR129C, strain ARP1, hits give low values 1.01 | S. cerevisiae deletion strains, locus YHR200W, strain rpn10, hits give low values 0.99 | S. cerevisiae deletion strains, locus YIL066C, strain RNR3, hits give low values 1.03 | S. cerevisiae deletion strains, locus YIL073C, strain SPO22, hits give low values 1.03 | S. cerevisiae deletion strains, locus YIL125W, strain kgd1, hits give low values 0.991 | S. cerevisiae deletion strains, locus YIR030C, strain dcg1, hits give low values 0.996 | S. cerevisiae deletion strains, locus YJL095W, strain BCK1, hits give low values 1.03 | S. cerevisiae deletion strains, locus YJL134W, strain LCB3, hits give low values 1.01 | S. cerevisiae deletion strains, locus YJL168C, strain set2, hits give low values 0.986 | S. cerevisiae deletion strains, locus YJL187C, strain SWE1 (second series), hits give low values 1.01 | S. cerevisiae deletion strains, locus YJR043C, strain POL32, hits give low values 1.01 | S. cerevisiae deletion strains, locus YJR075W, strain HOC1, hits give low values 1.01 | S. cerevisiae deletion strains, locus YKL009W, strain mrt4, hits give low values 0.984 | S. cerevisiae deletion strains, locus YKL068W, hits give low values 1 | S. cerevisiae deletion strains, locus YKL085W, strain MDH1 (second series), hits give low values 1 | S. cerevisiae deletion strains, locus YKL085W, strain MDH1, hits give low values 1 | S. cerevisiae deletion strains, locus YKR001C, strain vps1, hits give low values 0.988 | S. cerevisiae deletion strains, locus YLR039C, strain RIC1, hits give low values 1.04 | S. cerevisiae deletion strains, locus YLR058C, strain SHM2, hits give low values 1.01 | S. cerevisiae deletion strains, locus YLR102C, strain apc9, hits give low values 0.988 | S. cerevisiae deletion strains, locus YLR262C, strain YPT6, hits give low values 1.05 | S. cerevisiae deletion strains, locus YLR268W, strain sec22, hits give low values 0.989 | S. cerevisiae deletion strains, locus YLR330W, strain CHS5, hits give low values 1.01 | S. cerevisiae deletion strains, locus YLR342W, strain FKS1 (second series), hits give low values 0.999 | S. cerevisiae deletion strains, locus YLR371W, strain rom2, hits give low values 0.983 | S. cerevisiae deletion strains, locus YLR418C, strain cdc73, hits give low values 1.01 | S. cerevisiae deletion strains, locus YML016C, strain PPZ1, hits give low values 1 | S. cerevisiae deletion strains, locus YML032C, strain rad52, hits give low values 0.985 | S. cerevisiae deletion strains, locus YML124C, strain tub3, hits give low values 0.99 | S. cerevisiae deletion strains, locus YMR078C, strain ctf18, hits give low values 0.994 | S. cerevisiae deletion strains, locus YMR223W, strain ubp8, hits give low values 0.994 | S. cerevisiae deletion strains, locus YMR307W, strain GAS1, hits give low values 1.05 | S. cerevisiae deletion strains, locus YNL067W, strain RPL9B, hits give low values 1 | S. cerevisiae deletion strains, locus YNL233W, strain BNI4, hits give low values 1.04 | S. cerevisiae deletion strains, locus YNL250W, strain rad50, hits give low values 1.02 | S. cerevisiae deletion strains, locus YNL271C, strain bni1, hits give low values 0.992 | S. cerevisiae deletion strains, locus YNL298W, strain CLA4, hits give low values 0.987 | S. cerevisiae deletion strains, locus YNL307C, strain MCK1, hits give low values 0.996 | S. cerevisiae deletion strains, locus YNL322C, strain KRE1, hits give low values 1 | S. cerevisiae deletion strains, locus YNR052C, strain pop2, hits give low values 0.977 | S. cerevisiae deletion strains, locus YOL012C, strain htz1 0.95 | S. cerevisiae deletion strains, locus YOL147C, strain pex11, hits give low values 0.984 | S. cerevisiae deletion strains, locus YOR061W, strain CKA2, hits give low values 1.01 | S. cerevisiae deletion strains, locus YOR069W, strain VPS5, hits give low values 1.01 | S. cerevisiae deletion strains, locus YOR136W, strain idh2, hits give low values 0.991 | S. cerevisiae deletion strains, locus YOR144C, strain elg1, hits give low values 0.989 | S. cerevisiae deletion strains, locus YOR184W, strain ser1, hits give low values 0.976 | S. cerevisiae deletion strains, locus YOR316C, strain cot1, hits give low values 0.992 | S. cerevisiae deletion strains, locus YPR119W, strain clb2, hits give low values 0.982 | S. cerevisiae deletion strains, locus YPR141C, strain kar3, hits give low values 0.998 | S. cerevisiae deletion strains, locus YPR163C, strain tif3, hits give low values 0.999 | S. cerevisiae deletion strains, locus YPR167C, strain met16, hits give low values 0.99 | S. cerevisiae deletion strains, strain wtn01, hits give low values 0.974 | S. cerevisiae strains, strain wild type, hits give low values 1.01
